RGS4 inh: Inhibitors of Regulator of G Protein Signaling (RGS) 4: qHTS | Regulator of G-protein signaling 4 (Homo sapiens), P49798 | Transcreener GDP fluorescence polarization, RGS4-accelerated GTP hydrolysis | Potency, µM (highest dose often 114 µM), without a hit: at the top dose activity change, negative = inhibition, actives largely listed as inhibitors | 390,000 tested, 0.039% active; note: potency is the fitted concentration of half-maximal effect; % is set by controls: 0 for no effect and ±100 for the full control effect; nearly all actives have a fitted effect of over 75% in size
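MLSMR compounds (23 nl, pin-transferred) preincubated 10 min at room temperature with a 500nM (2x) first reagent, then RGS4 at 900nM (2x) plus Transcreener GDP mix added; fluorescence polarization (620/688 nm) read before and after 90 min at 30 °C.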
D3 antag: qHTS of D3 Dopamine Receptor Antagonist: qHTS | D(3) dopamine receptor (Homo sapiens), P35462 | D3R cells, DiscoveRx beta-arrestin luminescence, antagonist mode; active compounds read low | max response, negative = inhibition, % | 360,000 tested, 2.5% active; in the data active = max response below about -50%; inconclusive = no clear call, values can overlap the other calls; note: % is set by controls: 0 for no effect and ±100 for the full control effect
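Cells plated overnight at 1500 cells/well, then exposed to library compounds with dopamine controls for 90 minutes at 37 degrees C. DiscoveRx reagent added for 30–60 minutes at room temperature; luminescence read, quantitative HTS format.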
PTHR1 ag: qHTS for PTHR1 Agonists: Primary Screen | HEK293 GP2 PTHR1 cells, GloSensor cAMP luminescence, 1 h | 410,000 tested, 0.075% active | Potency, µM (highest dose often 115 µM), for inactives: at the highest dose activation, hits mostly activators | AID 743266, 2014; note: potency is the fitted concentration of half-maximal effect; nearly all actives have a fitted effect of over 55% in size
Target sequence (Q03431 whole entry, looked up): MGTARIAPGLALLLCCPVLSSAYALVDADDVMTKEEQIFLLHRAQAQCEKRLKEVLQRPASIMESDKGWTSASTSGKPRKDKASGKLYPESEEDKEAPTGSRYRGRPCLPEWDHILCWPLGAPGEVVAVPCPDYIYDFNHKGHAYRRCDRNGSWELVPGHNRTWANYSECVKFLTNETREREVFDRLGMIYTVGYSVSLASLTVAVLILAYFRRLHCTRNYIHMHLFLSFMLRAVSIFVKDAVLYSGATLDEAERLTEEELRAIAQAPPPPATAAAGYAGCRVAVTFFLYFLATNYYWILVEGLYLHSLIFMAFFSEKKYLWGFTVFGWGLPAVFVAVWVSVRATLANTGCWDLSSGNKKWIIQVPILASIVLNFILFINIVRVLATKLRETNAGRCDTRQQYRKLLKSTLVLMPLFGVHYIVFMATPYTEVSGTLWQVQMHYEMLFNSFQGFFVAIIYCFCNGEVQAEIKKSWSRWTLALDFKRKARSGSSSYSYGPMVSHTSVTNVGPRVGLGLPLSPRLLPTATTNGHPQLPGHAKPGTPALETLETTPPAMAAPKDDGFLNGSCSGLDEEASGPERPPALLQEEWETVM
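HEK-293-derived GP2 cells expressing PTHR1 and a GloSensor cAMP reporter, 3,000/well, plated overnight, given luciferin plus IBMX (each 0.5 mM as added) for 1 h at 37 °C, then compound for 1 h at 37 °C. Luminescence was read after 15 min at room temperature.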
DRD3 agonist: qHTS of D3 Dopamine Receptor Agonist: qHTS. max activation, %. AID 652048, 2013. 410,000 tested, 0.58% active. D(3) dopamine receptor (Homo sapiens), P35462. D3R DiscoveRx beta-arrestin cells, luminescence, 90 min; in the data active = max activation above about 30%; note: 0% is about no effect
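Agonist mode: compounds and dopamine controls were applied to plated cells for 90 min at 37 degrees C after an overnight attachment at 1500 cells/well. Luminescent read-out followed 30 - 60 minutes at room temperature with DiscoveRx detection reagent.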
B2AR arrestin: qHTS assay of beta-arrestin-biased ligands of beta2-adrenergic receptor. beta-arrestin recruitment to beta2AR, cell-based reporter. Potency, µM (doses to about 46.1 µM), for the others: top-dose activation, hits mostly activators. 330,000 tested, 0.02% active. AID 492947, 2010;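 note: potency is the fitted concentration of half-maximal effect; 0% = DMSO controls and full agonism = EC100 isoproterenol or metaproterenol; nearly all actives have a fitted effect of over 65% in size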
BRCA1 expr up: qHTS Assay to Identify Small Molecule Activators of BRCA1 Expression; Potency, µM (top dose mostly 46.1 µM), without a hit: top-dose activation, actives largely listed as activators; MCF7-BRCA1-FFLuc reporter, luminescence, 48 h; response scale: scaled: vehicle 0%, 10 µM genistein 100%; 380,000 tested, 1.1% active; AID 624202, 2012; note: potency is the fitted concentration of half-maximal effect; nearly all actives have a fitted effect of over 80% in size
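Using MCF7 cells harboring a BRCA1 firefly luciferase reporter, plated 2 h before compound pinning, the screen measured luminescence after 48 h incubation. Responses were normalized to DMSO and 10 microM genistein, then fitted for concentration-effect.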
Starred values were filed as active, the others as inactive; i = inactive; ? = inconclusive; . = no result given; [ ] = another dose, or the depositor's remark. Compounds with a hit are over-represented: about 3.7% of the library has one in this group of screens. Unless noted, calls come from the whole dose curve; as a rule, active = well fitted curve in the direction sought with a large enough effect; inconclusive = small, poorly fitted or top-dose-only effect, or another doubt; inactive = no such curve, though single readings can be large; an effect the other way counts as inactive or inconclusive.

SMILES	RGS4 inh	D3 antag	PTHR1 ag	DRD3 agonist	B2AR arrestin	BRCA1 expr up
COc1ccc(C(=O)NCCS(=O)(=O)NCCc2ccccc2)cc1	4%	10	-15%	-1	-3%	4.5µM*
COc1ccc(-c2nc(CNC(=O)Nc3ccccc3)c(C)o2)c(OC)c1	12%	.	i	8	.	.
CC(=O)c1ccc(N2CCN(S(=O)(=O)c3c(C)[nH]c(C)c3C(=O)N3CCCCC3)CC2)cc1	43%[11.4 µM]	-21	-9%	2	0%	0%
COc1ccc(/C=N/Nc2nc(NCc3ccco3)nc(Nc3ccc(OC)cc3)n2)cc1	-24%	9	i	0	-1%	-5%
O=C(NCCCSc1ccccc1)c1cccnc1	3%	6	i	-1	0%	3%
Cc1cccc(NC(=O)c2cc(CN3CCOCC3)on2)c1C	8%	.	-19%	1	.	.
CC(=O)/C=C/n1c(=S)oc2ccccc21	-38%	-85*	-30%	-34	?	-79%
COc1cccc(-c2noc(-c3ccoc3C)n2)c1	-13%	7	-35%	2	0%	2%
CCN(CC(=O)Nc1c(F)cccc1F)C(=O)c1cc([N+](=O)[O-])ccc1N1CCOCC1	-3%	-7	-16%	2	0%	-32%
Clc1ccc(-c2csc(N3CCCCCC3)n2)cc1	-15%	-2	-43%	4	0%	0%
O=C(C[C@@H]1CC[C@@H]2[C@H](COC[C@H](O)CN2C(=O)Nc2ccc(F)cc2)O1)NCCc1ccncc1	.	-20	12%	-4	.	.
Cc1[nH]n2c(=O)cc(-c3ccc(Cl)cc3)nc2c1-c1ccccc1	9%	.	-32%	-20	.	-74%
CN(C)CCCNc1cc(N2CCN(C)CC2)ncn1	.	.	.	.	.	5%
COc1cccc2cc(-c3csc(-c4ccc(Cl)cc4)n3)c(=O)oc12	10%	.	-15%	5	.	.
COc1cc2c(-c3ccccc3C)nc3c(c(C)nn3-c3ccccc3)c2cc1OC	0%	.	-4%	41*	.	.
C/C=C/c1ccc(OCCCCN2CC(C)CC(C)C2)c(OC)c1 (stereo unspecified)	11%	-74*	-9%	-39	0%	-24%
CCCc1ccc(OC(C)C(=O)Nc2sc3c(c2C(=O)OC)CCCCC3)cc1 (stereo unspecified)	?	.	-11%	8	.	.
Nc1nc(SCc2ccccc2)ns1	-34%	16	-10%[57.5 µM]	-3	-1%	11µM*
Cn1c(=O)n(-c2ccc(C(C)(C)C#N)cc2)c2c3cc(-c4cnc5ccccc5c4)ccc3ncc21	.	.	.	.	.	-57%[92.2 µM]
O=C(Nc1nnc(-c2ccc(Cl)cc2)o1)c1nc2ccccc2s1	14%	-74*	27%	-9	0%	4%
CC(NC(=O)C1CCN(CCOc2ccc(Cl)cc2)CC1)c1cccc2ccccc12 (stereo unspecified)	.	-53*	?	-17	.	-40%
O=C(Nc1cccc(C(=O)OCc2cc(=O)n3c4c(sc3n2)CCCC4)c1)c1ccc(Cl)cc1	3%	.	-7%	10	.	.
Cc1ccc(-c2nnc(Cc3ccc(Cl)cc3)o2)cc1	8%	-29	-15%	2	0%	13µM*
CSc1ccc(S(=O)(=O)NCC(=O)OCC(=O)NCc2cccs2)cc1[N+](=O)[O-]	-18%	0	-20%	6	0%	-17%
Cc1noc(C)c1C(=O)Nc1nc2ccccc2s1	-10%	11	-19%	1	0%	6.3µM*
SMILES	RGS4 inh	D3 antag	PTHR1 ag	DRD3 agonist	B2AR arrestin	BRCA1 expr up
C[C@@H]1CN([C@@H](C)CO)C(=O)CCCn2nncc2CO[C@H]1CN(C)C(=O)C1CCCCC1	.	-13	-11%	-4	.	-5%
CCOC(=O)C1(C)CCCN1C(=O)c1snnc1C (stereo unspecified)	.	-51*	-3%	-5	.	0%
O=C(Nc1ccon1)c1cc2c(s1)CCCCCC2	7%	12	-64%[57.5 µM]	-14	0%	10µM*
Cc1ccc(NC(=O)CSCc2cnn(-c3ccccc3)c2-n2cccc2)c(Cl)c1	-8%	.	-41%	70*	.	.
COc1ccc(OCCSc2nc(N)cc(N)n2)cc1	12%	-19	-23%[57.5 µM]	-11	-1%	11µM*
O=C(Nc1ccc(N2CCCC2)cc1)c1cc2ccccc2o1	-38%	0	-24%	-10	0%	8.9µM*
CCCCC(=O)NC(=S)NNC(=O)c1ccc(OC)cc1	?	-11	-12%	3	0%	-62%
O=C1c2ccccc2C(c2nnnn2-c2ccc3c(c2)OCCO3)N1CCOc1ccccc1 (stereo unspecified)	.	-6	-58%	5	.	-9%
CCCN1C[C@H](CSC)C[C@@H]2c3cccc4[nH]cc(c34)C[C@H]21	?	27	-21%	84*	-1%	11%
O=[N+]([O-])c1cccc(-c2noc(-c3ccco3)n2)c1	15%	-21	-29%	-1	0%	18%
Cc1ccc(C(C)C)c(OCCn2cc(C(=O)c3ccco3)c3ccccc32)c1	-4%	.	-74%	11	.	.
O=C(C1CCCCC1)N1CCC2CC1c1cc(Cl)ccc12 (stereo unspecified)	-19%	5	-9%	7	.	7%
COc1ccc(N2CC(C(=O)NC3=NCCS3)CC2=O)cc1 (stereo unspecified)	16%	-6	16%	-1	0%	-7%
CCN(CC)C(=O)C1CCCN(c2ccc([N+](=O)[O-])cc2/C=N/NC(=O)c2ccccc2)C1 (stereo unspecified)	-6%	7	-8%	9	-1%	-20%
COCCN1CCN(Cc2nc(C3(c4ccc(C)cc4)CCCC3)no2)CC1	1%	-54*	i	-15	-1%	5%
CN(CC(=O)Nc1ccc(Cl)c(C(F)(F)F)c1)S(=O)(=O)c1cnc[nH]1	.	14	-14%	5	.	-1%
COc1cccc(C(=O)NC2CCCN(C3Cc4ccccc4C3)C2)c1OC (stereo unspecified)	13%	-93*	-1%	-3	0%	0%
O=C(c1ccc(Cl)c(S(=O)(=O)N2CCOCC2)c1)N(Cc1ccco1)Cc1cccs1	-19%	0	-37%	5	0%	-37%

Assay outcomes (PubChem)
